# Data reported in publication PMC7862700, “An all-to-all approach to the identification of sequence-specific readers for epigenetic DNA modifications on cytosine”.
# How the values were obtained:
# Experiment in all cases: DAPPL (digital affinity profiling via proximity ligation, sequencing); 10 mM Tris-HCl pH 7.5, 50 mM NaCl, 1 mM DTT, 4% glycerol, room temperature, 30 min; GST-TFs on glutathione beads, 16-mer random dsDNA library, 0.1% formaldehyde crosslink after washing; high values mean tight binding
# [1] = molecular target: T1, FLI1 (Homo sapiens, UniProt Q01543 1-452); conditions: protein: recombinant; tags: N-terminal GST; dsDNA, one strand shown
# T1 sequence: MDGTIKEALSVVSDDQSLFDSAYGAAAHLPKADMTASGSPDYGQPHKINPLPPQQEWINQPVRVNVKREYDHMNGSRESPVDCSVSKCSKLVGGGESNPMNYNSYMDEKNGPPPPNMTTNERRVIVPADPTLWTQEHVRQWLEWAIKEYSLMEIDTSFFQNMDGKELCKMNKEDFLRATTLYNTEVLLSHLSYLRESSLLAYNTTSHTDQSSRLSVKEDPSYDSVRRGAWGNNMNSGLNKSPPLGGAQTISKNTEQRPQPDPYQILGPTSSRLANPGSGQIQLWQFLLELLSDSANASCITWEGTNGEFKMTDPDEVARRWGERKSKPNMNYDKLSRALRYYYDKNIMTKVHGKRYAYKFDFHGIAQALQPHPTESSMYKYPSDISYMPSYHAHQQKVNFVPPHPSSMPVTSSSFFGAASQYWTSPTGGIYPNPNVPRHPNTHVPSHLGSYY
# Procedure, shortened: (§1)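 Pools of DNA-barcoded human transcription factors, expressed in yeast as GST fusions on glutathione beads and combined with a tag-only sample, were incubated with 200 nmole of a 16-mer random double-stranded DNA library. Incubation took 30 min at room temperature in Tris/NaCl/DTT/glycerol buffer and was followed by washing, 0.1% formaldehyde crosslinking, proximity ligation (BsaI/T4 ligase, 1 h, 37 °C), PCR amplification and sequencing on an Illumina NextSeq500. Binding signal is the ratio of a hexamer's read frequency for a factor to its frequency for the tag-only sample.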
# [2] = molecular target: T2, ELK1 (Homo sapiens, UniProt P19419 1-428); conditions: protein: recombinant; tags: N-terminal GST; dsDNA, one strand shown
# T2 sequence: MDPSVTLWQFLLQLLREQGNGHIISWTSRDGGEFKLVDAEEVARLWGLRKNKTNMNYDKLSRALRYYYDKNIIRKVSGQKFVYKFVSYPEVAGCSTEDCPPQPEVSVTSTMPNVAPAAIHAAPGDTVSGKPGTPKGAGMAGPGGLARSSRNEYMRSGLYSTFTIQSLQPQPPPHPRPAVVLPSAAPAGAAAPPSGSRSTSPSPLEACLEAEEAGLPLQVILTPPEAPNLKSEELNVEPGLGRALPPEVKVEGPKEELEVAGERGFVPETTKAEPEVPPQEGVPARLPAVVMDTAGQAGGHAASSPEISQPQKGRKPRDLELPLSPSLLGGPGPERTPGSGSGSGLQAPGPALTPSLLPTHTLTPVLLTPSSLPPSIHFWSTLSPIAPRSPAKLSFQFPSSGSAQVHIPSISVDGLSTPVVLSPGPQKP
# Procedure, shortened: as §1
# [3] = molecular target: T3, GABPA (Homo sapiens, UniProt Q06546 1-454); conditions: protein: recombinant; tags: N-terminal GST; dsDNA, one strand shown
# T3 sequence: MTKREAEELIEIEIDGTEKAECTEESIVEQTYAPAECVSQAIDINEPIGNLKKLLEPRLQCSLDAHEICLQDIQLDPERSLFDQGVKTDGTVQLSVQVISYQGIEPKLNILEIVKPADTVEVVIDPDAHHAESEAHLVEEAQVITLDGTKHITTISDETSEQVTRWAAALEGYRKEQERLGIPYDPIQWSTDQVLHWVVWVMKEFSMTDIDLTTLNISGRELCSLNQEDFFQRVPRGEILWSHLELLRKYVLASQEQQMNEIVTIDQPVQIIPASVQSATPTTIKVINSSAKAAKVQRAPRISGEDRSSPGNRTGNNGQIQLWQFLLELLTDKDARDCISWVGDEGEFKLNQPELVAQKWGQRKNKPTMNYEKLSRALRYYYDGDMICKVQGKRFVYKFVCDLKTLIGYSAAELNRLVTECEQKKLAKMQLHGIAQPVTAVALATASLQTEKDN
# Procedure, shortened: as §1
# [4] = molecular target: T4, ERG (Homo sapiens, UniProt P11308 1-479); conditions: protein: recombinant; tags: N-terminal GST; dsDNA, one strand shown
# T4 sequence: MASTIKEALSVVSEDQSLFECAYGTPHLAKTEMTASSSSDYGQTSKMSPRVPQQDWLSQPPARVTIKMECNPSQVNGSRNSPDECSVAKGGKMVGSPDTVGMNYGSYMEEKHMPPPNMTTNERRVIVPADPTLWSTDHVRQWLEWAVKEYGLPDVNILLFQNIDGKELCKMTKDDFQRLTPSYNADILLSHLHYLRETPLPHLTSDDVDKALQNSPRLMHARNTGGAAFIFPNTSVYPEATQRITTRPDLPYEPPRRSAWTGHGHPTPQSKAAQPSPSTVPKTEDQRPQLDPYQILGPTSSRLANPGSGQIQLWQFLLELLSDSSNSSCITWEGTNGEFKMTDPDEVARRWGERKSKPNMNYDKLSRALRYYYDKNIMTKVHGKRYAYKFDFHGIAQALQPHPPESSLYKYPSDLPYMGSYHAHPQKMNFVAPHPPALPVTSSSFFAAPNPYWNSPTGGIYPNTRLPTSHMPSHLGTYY
# Procedure, shortened: as §1
# [5] = molecular target: ELF1 (Homo sapiens, UniProt P32519 1-619); conditions: protein: recombinant; tags: N-terminal GST; dsDNA, one strand shown
# Sequence of ELF1 (P32519 whole entry): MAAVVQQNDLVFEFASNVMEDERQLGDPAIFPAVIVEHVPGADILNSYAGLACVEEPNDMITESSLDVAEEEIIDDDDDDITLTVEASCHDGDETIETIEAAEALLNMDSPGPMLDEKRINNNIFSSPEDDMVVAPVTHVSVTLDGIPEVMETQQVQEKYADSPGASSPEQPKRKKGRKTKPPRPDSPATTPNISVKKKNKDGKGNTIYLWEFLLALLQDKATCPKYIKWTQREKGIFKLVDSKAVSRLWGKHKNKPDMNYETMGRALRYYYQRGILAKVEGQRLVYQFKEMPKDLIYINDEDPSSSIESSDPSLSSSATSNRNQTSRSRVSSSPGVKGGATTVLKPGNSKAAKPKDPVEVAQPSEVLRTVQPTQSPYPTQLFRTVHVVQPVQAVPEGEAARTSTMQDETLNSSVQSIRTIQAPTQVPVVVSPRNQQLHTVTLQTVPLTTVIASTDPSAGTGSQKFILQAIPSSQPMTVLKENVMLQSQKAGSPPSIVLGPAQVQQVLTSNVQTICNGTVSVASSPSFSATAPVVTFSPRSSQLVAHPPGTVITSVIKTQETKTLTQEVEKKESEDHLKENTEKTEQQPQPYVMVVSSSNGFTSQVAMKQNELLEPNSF
# Procedure, shortened: as §1
# [6] = molecular target: T5, EHF (Homo sapiens, UniProt Q9NZC4 1-300); conditions: protein: recombinant; tags: N-terminal GST; dsDNA, one strand shown
# T5 sequence: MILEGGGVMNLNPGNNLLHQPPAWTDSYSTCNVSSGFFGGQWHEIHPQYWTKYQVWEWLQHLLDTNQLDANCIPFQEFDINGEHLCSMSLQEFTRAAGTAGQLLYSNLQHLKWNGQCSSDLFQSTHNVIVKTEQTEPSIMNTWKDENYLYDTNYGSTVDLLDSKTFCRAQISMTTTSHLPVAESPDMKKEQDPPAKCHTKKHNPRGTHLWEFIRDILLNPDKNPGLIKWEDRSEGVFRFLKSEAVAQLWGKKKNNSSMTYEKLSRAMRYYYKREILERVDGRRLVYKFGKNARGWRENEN
# Procedure, shortened: as §1
# [7] = molecular target: SPI1 (Homo sapiens, UniProt P17947 1-270); conditions: protein: recombinant; tags: N-terminal GST; dsDNA, one strand shown
# Procedure, shortened: as §1
# [8] = molecular target: SPIB (Homo sapiens, UniProt Q01892 1-262); conditions: protein: recombinant; tags: N-terminal GST; dsDNA, one strand shown
# Sequence of SPIB (Q01892 whole entry): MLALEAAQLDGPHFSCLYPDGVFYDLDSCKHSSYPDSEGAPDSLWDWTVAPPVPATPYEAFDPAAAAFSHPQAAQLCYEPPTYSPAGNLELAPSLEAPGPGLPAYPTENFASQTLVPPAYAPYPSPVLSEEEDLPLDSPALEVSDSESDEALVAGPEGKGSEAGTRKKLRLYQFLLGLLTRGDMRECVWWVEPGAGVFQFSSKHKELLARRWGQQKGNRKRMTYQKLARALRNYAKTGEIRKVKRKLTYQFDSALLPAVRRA
# Procedure, shortened: as §1
# [9] = molecular target: T6, ELK3 (Homo sapiens, UniProt P41970 1-407); conditions: protein: recombinant; tags: N-terminal GST; dsDNA, one strand shown
# T6 sequence: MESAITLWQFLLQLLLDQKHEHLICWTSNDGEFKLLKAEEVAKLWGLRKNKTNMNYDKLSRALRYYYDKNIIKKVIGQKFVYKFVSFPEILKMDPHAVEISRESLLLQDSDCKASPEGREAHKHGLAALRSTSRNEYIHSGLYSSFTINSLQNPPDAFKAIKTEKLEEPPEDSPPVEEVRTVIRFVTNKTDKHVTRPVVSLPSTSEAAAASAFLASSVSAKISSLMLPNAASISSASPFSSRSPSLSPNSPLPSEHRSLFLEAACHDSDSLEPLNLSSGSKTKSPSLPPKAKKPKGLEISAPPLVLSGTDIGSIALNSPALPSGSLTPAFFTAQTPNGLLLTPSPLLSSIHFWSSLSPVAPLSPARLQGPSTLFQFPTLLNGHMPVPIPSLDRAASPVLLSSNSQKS
# Procedure, shortened: as §1
# [10] = molecular target: T7, FEV (Homo sapiens, UniProt Q99581 1-238); conditions: protein: recombinant; tags: N-terminal GST; dsDNA, one strand shown
# T7 sequence: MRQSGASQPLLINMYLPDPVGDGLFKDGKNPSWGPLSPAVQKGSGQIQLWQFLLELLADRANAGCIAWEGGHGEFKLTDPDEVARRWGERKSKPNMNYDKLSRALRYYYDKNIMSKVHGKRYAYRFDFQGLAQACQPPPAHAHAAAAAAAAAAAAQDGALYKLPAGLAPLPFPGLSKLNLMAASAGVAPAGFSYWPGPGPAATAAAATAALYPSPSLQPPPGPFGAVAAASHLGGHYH
# Procedure, shortened: as §1
# [11] = molecular target: ETV5 (Homo sapiens, UniProt P41161 1-510); conditions: protein: recombinant; tags: N-terminal GST; dsDNA, one strand shown
# Sequence of ETV5 (P41161 whole entry): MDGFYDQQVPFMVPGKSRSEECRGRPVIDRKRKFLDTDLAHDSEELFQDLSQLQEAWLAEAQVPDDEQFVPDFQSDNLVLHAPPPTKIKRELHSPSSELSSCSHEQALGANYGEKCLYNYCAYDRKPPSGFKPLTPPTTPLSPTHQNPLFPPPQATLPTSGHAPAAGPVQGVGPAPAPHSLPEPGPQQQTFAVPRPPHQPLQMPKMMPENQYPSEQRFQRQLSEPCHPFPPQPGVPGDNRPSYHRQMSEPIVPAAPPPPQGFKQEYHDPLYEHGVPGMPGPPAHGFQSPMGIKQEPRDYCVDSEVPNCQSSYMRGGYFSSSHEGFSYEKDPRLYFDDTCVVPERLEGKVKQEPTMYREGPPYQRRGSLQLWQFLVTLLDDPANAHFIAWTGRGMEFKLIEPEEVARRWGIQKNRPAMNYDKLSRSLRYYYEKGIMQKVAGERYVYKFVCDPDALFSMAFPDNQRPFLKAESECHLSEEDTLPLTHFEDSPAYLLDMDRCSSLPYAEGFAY
# Procedure, shortened: as §1
# [12] = molecular target: HSF1 (Homo sapiens, UniProt Q00613 1-529); conditions: protein: recombinant; tags: N-terminal GST; chain copies: 3; dsDNA, one strand shown
# Sequence of HSF1 (Q00613 whole entry): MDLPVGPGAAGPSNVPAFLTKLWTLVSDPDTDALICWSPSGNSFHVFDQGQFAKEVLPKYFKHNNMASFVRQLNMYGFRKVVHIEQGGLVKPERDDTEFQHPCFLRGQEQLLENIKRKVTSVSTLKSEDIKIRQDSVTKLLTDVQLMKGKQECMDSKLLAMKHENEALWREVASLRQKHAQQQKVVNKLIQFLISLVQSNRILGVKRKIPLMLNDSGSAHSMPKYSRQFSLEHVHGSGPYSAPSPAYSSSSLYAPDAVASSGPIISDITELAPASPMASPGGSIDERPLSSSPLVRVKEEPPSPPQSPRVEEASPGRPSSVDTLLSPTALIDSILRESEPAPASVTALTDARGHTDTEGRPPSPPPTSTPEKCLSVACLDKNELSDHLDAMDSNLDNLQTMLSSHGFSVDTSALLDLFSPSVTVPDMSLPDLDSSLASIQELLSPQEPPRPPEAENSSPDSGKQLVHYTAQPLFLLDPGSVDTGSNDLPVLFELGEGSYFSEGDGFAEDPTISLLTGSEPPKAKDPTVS
# Procedure, shortened: as §1
# [13] = molecular target: T8, SPIC (Homo sapiens, UniProt Q8N5J4 1-248); conditions: protein: recombinant; tags: N-terminal GST; dsDNA, one strand shown
# T8 sequence: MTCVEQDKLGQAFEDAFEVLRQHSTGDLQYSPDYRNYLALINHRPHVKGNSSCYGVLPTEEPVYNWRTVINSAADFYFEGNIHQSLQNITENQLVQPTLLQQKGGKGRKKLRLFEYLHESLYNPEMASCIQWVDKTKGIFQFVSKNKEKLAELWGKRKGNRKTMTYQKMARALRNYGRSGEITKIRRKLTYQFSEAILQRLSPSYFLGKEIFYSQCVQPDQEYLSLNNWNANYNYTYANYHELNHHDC
# Procedure, shortened: as §1
# [14] = molecular target: ELF4 (Homo sapiens, UniProt Q99607 1-663); conditions: protein: recombinant; tags: N-terminal GST; dsDNA, one strand shown
# Sequence of ELF4 (Q99607 whole entry): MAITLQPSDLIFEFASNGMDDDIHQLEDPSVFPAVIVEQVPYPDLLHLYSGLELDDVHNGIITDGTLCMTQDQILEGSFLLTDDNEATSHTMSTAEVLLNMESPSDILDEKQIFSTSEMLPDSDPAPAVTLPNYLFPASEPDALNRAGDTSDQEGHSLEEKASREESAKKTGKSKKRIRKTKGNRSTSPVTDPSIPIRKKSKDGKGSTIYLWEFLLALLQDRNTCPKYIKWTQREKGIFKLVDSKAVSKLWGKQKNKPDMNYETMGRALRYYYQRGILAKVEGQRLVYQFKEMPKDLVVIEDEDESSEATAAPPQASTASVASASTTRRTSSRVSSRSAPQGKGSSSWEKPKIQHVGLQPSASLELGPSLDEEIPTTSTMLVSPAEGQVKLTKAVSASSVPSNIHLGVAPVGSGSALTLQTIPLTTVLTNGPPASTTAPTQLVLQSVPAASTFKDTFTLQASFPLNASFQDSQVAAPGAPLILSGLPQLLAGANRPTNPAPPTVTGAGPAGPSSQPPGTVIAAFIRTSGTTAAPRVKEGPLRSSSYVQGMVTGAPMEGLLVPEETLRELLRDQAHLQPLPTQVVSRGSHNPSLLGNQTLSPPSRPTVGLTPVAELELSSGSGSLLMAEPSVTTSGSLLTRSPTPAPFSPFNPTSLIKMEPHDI
# Procedure, shortened: as §1
# [15] = molecular target: T9, ELK4 (Homo sapiens, UniProt P28324-2 1-405); conditions: protein: recombinant; tags: N-terminal GST; dsDNA, one strand shown
# T9 sequence: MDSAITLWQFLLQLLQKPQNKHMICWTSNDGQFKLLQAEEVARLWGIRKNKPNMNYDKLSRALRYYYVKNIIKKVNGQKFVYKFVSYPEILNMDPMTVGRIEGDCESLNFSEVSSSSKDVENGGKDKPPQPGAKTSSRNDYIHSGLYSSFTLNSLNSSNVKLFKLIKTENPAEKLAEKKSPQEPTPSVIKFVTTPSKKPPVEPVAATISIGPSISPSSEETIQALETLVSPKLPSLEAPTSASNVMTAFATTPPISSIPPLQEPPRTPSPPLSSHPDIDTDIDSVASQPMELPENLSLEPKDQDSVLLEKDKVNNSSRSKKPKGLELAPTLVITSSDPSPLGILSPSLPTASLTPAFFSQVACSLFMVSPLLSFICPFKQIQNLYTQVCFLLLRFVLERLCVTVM
# Procedure, shortened: as §1
# [16] = molecular target: T10, ETV2 (Homo sapiens, UniProt O00321 1-342); conditions: protein: recombinant; tags: N-terminal GST; dsDNA, one strand shown
# T10 sequence: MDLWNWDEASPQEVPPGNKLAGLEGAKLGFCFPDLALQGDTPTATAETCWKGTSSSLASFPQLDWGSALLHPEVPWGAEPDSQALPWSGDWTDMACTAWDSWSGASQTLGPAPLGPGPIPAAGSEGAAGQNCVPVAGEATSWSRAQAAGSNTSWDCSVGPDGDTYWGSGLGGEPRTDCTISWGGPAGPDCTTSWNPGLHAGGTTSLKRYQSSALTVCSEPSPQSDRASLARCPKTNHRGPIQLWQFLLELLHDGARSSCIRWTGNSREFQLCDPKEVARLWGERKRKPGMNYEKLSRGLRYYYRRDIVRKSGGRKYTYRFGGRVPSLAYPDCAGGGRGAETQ
# Procedure, shortened: as §1
# [17] = molecular target: T11, ELF3 (Homo sapiens, UniProt P78545 1-371); conditions: protein: recombinant; tags: N-terminal GST; dsDNA, one strand shown
# T11 sequence: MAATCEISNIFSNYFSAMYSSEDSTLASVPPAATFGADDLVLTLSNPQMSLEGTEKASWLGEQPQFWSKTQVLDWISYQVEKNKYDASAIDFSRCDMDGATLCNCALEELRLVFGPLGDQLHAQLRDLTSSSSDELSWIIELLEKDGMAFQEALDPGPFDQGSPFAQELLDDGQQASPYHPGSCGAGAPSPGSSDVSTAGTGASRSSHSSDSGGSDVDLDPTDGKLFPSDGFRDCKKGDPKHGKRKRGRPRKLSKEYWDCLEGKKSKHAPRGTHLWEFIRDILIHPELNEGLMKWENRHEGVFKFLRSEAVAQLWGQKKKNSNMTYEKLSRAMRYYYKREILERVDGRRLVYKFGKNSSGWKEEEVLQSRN
# Procedure, shortened: as §1
# [18] = molecular target: CRX (Homo sapiens, UniProt O43186 1-299); conditions: protein: recombinant; tags: N-terminal GST; dsDNA, one strand shown
# Sequence of CRX (O43186 whole entry): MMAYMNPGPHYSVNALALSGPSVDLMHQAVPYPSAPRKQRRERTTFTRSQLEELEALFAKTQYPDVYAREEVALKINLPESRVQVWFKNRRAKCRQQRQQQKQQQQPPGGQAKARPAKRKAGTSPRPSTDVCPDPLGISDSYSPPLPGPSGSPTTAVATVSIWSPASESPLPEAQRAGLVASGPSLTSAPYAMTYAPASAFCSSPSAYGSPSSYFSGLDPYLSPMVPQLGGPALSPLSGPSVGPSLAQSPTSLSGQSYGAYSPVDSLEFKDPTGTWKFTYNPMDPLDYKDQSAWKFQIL
# Procedure, shortened: as §1
# [19] = molecular target: ETV1 (Homo sapiens, UniProt P50549 1-477); conditions: protein: recombinant; tags: N-terminal GST; dsDNA, one strand shown
# Sequence of ETV1 (P50549 whole entry): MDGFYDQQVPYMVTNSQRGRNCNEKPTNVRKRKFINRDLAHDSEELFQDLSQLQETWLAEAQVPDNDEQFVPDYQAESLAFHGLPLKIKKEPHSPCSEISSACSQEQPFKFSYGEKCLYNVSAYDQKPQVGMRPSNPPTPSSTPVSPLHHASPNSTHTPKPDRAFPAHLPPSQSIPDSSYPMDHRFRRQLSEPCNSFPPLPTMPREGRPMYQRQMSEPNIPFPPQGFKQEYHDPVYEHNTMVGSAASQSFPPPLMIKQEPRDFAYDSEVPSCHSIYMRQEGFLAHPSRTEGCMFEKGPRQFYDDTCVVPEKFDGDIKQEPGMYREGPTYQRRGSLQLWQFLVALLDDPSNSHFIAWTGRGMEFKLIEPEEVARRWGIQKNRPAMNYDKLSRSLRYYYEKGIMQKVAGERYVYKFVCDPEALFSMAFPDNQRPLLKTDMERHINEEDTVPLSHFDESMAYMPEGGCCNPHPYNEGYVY
# Procedure, shortened: as §1
sequence,measurement,setting,value
TTACAG,binding signal,[1],"1.19 fold enrichment (6-mer frequency, TF over GST control)"
same,binding signal,[2],"1.18 fold enrichment (6-mer frequency, TF over GST control)"
same,binding signal,[3],"1.15 fold enrichment (6-mer frequency, TF over GST control)"
same,binding signal,[4],"1.17 fold enrichment (6-mer frequency, TF over GST control)"
same,binding signal,[5],"1.22 fold enrichment (6-mer frequency, TF over GST control)"
same,binding signal,[6],"1.13 fold enrichment (6-mer frequency, TF over GST control)"
same,binding signal,[7],"1.11 fold enrichment (6-mer frequency, TF over GST control)"
same,binding signal,[8],"1.29 fold enrichment (6-mer frequency, TF over GST control)"
same,binding signal,[9],"1.17 fold enrichment (6-mer frequency, TF over GST control)"
same,binding signal,[10],"1.14 fold enrichment (6-mer frequency, TF over GST control)"
same,binding signal,[11],"1.2 fold enrichment (6-mer frequency, TF over GST control)"
same,binding signal,[12],"1.44 fold enrichment (6-mer frequency, TF over GST control)"
same,binding signal,[13],"1.3 fold enrichment (6-mer frequency, TF over GST control)"
same,binding signal,[14],"1.26 fold enrichment (6-mer frequency, TF over GST control)"
same,binding signal,[15],"1.37 fold enrichment (6-mer frequency, TF over GST control)"
same,binding signal,[16],"1.14 fold enrichment (6-mer frequency, TF over GST control)"
same,binding signal,[17],"1.38 fold enrichment (6-mer frequency, TF over GST control)"
same,binding signal,[18],"1.85 fold enrichment (6-mer frequency, TF over GST control)"
same,binding signal,[19],"1.2 fold enrichment (6-mer frequency, TF over GST control)"
